Laboratory results as given in PubChem BioAssay (EPA / NIEHS).
Calls of active or inactive are those of the source. The calls were made as follows: active = hit-call score of the fitted dose curve at least 0.9, where 1 is the maximum; inactive = score below 0.9.

Columns and labels:
[1] = ATG_CRE_CIS: Attagene CIS-FACTORIAL HepG2 Assay for human cAMP Responsive Element (CRE) binding protein 3 (AID 2282926); details: HepG2 CRE cis-reporter, Attagene multiplexed mRNA; actives raise or lower the signal
Outline: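 Endogenous transcription factor activity read via CRE-regulated reporter transcripts in transfected HepG2 cells. After 24 h exposure, RNA was reverse-transcribed, amplified, fluorescently labelled and sized by capillary electrophoresis; gain or loss fitted against DMSO.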

[2] = target: CCAAT/enhancer-binding protein beta (Homo sapiens) (UniProt P17676); test: ATG_C_EBP_CIS: Attagene CIS-FACTORIAL HepG2 Assay for human CCAAT/Enhancer Binding Protein (C/EBP) beta (AID 2282927); details: HepG2 Attagene cis-factorial transcription factor reporter; actives raise or lower the signal
Chain of CCAAT/enhancer-binding protein beta (Homo sapiens) (P17676 whole entry, looked up): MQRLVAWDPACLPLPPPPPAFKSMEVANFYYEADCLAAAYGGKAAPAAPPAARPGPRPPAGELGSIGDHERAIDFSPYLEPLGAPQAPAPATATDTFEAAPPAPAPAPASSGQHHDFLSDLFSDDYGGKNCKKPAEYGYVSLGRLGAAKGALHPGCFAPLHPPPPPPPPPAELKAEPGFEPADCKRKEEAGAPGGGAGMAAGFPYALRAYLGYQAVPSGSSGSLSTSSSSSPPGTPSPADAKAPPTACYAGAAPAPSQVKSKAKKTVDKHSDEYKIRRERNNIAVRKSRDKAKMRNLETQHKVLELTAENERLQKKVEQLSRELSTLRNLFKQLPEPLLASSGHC
Outline: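 Following a 24 h incubation with test chemical, transfected HepG2 cells yielded RNA whose reporter transcripts were quantified by RT-PCR and fluorescent capillary electrophoresis, with DMSO serving as baseline for bidirectional fitting.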

[3] = ATG_CMV_CIS: Attagene CIS-FACTORIAL HepG2 Assay for human CMV (Internal Marker) (AID 2282928); details: HepG2 CMV promoter reporter, transcription factor profiling; actives raise or lower the signal;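 also: endpoint acts as a background internal control marker rather than a target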
Outline: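 Readout: fluorescent reporter cDNA fragments separated by capillary electrophoresis after RT-PCR and HpaI cut. Cells: HepG2 carrying transfected cis-promoter reporter constructs, dosed 24 h. Endpoint serves as background internal-marker control, fit bidirectionally versus DMSO.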

[4] = ATG_DR4_LXR_CIS: Attagene CIS-FACTORIAL HepG2 Assay for human Liver X Receptor (LXR), DR4 submotif (AID 2282929); details: HepG2 Attagene DR4 cis-reporter, mRNA transcription; actives raise or lower the signal
Outline: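 Total RNA from 24 h-treated, MRTU-transfected HepG2 cells underwent reverse transcription, PCR, fluorescent primer extension and restriction digestion before capillary electrophoresis. Both increases and decreases in reporter signal were fitted against DMSO.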

[5] = target: Aryl hydrocarbon receptor (Homo sapiens) (UniProt P35869); test: ATG_Ahr_CIS: Attagene CIS-FACTORIAL HepG2 Assay for human Aryl Hydrocarbon Receptor (Ahr) (AID 2282930); details: HepG2 AhR cis-factorial reporter transcription; actives raise or lower the signal
Chain of Aryl hydrocarbon receptor (Homo sapiens) (P35869 whole entry, looked up): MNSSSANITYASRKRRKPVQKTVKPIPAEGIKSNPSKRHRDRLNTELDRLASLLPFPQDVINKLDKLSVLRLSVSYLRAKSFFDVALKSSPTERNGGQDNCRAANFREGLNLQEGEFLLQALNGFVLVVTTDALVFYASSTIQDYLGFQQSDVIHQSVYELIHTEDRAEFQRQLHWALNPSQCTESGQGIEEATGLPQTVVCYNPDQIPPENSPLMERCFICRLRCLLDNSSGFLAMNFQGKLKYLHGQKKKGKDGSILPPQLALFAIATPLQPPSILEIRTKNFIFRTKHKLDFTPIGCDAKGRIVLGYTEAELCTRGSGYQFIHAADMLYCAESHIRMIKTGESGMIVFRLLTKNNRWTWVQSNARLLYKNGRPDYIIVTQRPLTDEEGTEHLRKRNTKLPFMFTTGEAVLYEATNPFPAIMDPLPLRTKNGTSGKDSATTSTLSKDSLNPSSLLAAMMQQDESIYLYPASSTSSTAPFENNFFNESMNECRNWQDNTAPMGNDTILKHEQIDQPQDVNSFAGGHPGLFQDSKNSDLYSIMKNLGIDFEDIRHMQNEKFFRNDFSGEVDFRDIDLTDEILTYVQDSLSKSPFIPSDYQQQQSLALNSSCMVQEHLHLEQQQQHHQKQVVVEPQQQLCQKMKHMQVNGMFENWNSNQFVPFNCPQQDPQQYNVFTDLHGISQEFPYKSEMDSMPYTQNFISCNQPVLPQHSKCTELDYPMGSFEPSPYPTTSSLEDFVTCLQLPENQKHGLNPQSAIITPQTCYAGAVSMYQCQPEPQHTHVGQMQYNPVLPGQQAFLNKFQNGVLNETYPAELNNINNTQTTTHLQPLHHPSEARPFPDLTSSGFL
Outline: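 Values derive from bidirectional fitting against DMSO negative control. Underlying signal: cis-element reporter mRNA in transiently transfected HepG2, harvested 24 h post-dose and measured by RT-PCR plus capillary electrophoresis.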

[6] = ATG_AP_1_CIS: Attagene CIS-FACTORIAL HepG2 Assay for human Activator Protein 1 (AP-1) (AID 2282931); details: HepG2 Attagene cis-factorial AP-1 reporter mRNA; actives raise or lower the signal
Outline: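 HepG2, transient cis-reporter transfection; 24 h; readout RT-PCR/CE fluorescence; DMSO baseline, gain and loss fitted.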

[7] = ATG_AP_2_CIS: Attagene CIS-FACTORIAL HepG2 Assay for human Activator Protein 2 (AP-2) (AID 2282932); details: HepG2 AP-2 cis-reporter, Attagene transcription factor profiling; actives raise or lower the signal
Outline: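 Assay in transfected HepG2 with promoter-regulated reporters, 24 h incubation after dosing. Signal is reporter mRNA fluorescence (RT-PCR, capillary electrophoresis), analysed for both increases and decreases relative to DMSO controls.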

[8] = ATG_BRE_CIS: Attagene CIS-FACTORIAL HepG2 Assay for human Bone Morphogenetic Protein (BMP) Response Element (BRE) (AID 2282933); details: HepG2 BMP response element reporter, Attagene transcription factor profiling; actives raise or lower the signal
Outline: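 Endogenous transcription factor activity read in transiently transfected HepG2 cells after 24 h chemical exposure. Bidirectional curve fitting against DMSO; readout is reporter transcript level by RT-PCR with capillary electrophoresis of labelled products.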

[9] = target: Retinoic acid receptor alpha (Homo sapiens) (UniProt P10276); test: ATG_DR5_RAR_CIS: Attagene CIS-FACTORIAL HepG2 Assay for human Retinoic Acid Receptor Alpha (RARE), DR5 submotif (AID 2282934); details: HepG2 Attagene cis-factorial RARE DR5 reporter, mRNA; actives raise or lower the signal
Chain of Retinoic acid receptor alpha (Homo sapiens) (P10276 whole entry, looked up): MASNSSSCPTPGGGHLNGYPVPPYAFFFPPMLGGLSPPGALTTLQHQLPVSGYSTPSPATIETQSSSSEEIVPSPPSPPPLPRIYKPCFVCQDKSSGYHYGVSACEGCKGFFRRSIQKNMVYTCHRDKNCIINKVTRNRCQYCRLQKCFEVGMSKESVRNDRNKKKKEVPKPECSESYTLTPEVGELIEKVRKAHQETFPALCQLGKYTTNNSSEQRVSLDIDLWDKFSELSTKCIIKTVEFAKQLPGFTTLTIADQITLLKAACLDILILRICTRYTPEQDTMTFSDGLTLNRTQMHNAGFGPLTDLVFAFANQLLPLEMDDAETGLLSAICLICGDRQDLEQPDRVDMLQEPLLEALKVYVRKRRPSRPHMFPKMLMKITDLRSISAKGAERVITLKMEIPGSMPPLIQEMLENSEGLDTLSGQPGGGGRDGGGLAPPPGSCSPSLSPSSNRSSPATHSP
Outline: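 Endpoint fitted in both directions relative to DMSO as negative control. It reflects DR5 cis-element reporter mRNA induction in transiently transfected HepG2 cells, measured 24 h after dosing through RT-PCR and fluorescent capillary electrophoresis.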

[10] = target: Transcription factor E2F1 (Homo sapiens) (UniProt Q01094); test: ATG_E2F_CIS: Attagene CIS-FACTORIAL HepG2 Assay for human E2F Transcription Factor 1 (AID 2282935); details: HepG2 Attagene cis-reporter, E2F reporter RNA transcripts; actives raise or lower the signal
Chain of Transcription factor E2F1 (Homo sapiens) (Q01094 whole entry, looked up): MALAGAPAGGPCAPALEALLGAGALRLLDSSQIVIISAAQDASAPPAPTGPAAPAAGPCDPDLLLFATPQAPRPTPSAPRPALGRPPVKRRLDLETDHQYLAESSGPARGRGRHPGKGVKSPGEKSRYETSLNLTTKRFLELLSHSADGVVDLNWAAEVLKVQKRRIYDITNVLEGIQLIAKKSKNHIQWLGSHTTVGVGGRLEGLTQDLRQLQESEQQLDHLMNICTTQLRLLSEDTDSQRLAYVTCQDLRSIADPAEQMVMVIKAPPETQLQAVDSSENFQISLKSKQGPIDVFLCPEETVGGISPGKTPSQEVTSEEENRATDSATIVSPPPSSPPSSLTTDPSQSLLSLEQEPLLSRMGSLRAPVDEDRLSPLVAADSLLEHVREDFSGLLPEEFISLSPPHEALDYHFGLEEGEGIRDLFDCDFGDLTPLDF
Outline: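 In this cis-factorial format, endogenous factor activity drives transfected reporters in HepG2; transcripts collected at 24 h are quantified by fluorescence after RT-PCR and capillary separation.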

[11] = ATG_E_Box_CIS: Attagene CIS-FACTORIAL HepG2 Assay for human Enhancer Box (E-box) (AID 2282936); details: HepG2 E-box cis-reporter transcription, actives raise or lower the signal
Outline: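 Measured 24 h post-dosing in HepG2 cells transfected with multiple cis-regulated reporter units, signal being reporter mRNA induction detected by fluorescent RT-PCR with capillary electrophoresis; gain or loss fitted against DMSO.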

[12] = ATG_M_61_CIS: Attagene CIS-FACTORIAL HepG2 Assay for M61 Transcription Factor (Internal Marker) (AID 2282937); details: HepG2 Attagene CIS-FACTORIAL M61 internal marker reporter; actives raise or lower the signal
Outline: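 Transfect HepG2 with MRTUs; dose 24 h; isolate RNA; reverse-transcribe with DNase I treatment; PCR-amplify, FAM-label and cut with HpaI for 2 h at 37 C; resolve by CE. Bidirectional fitting against DMSO.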

[13] = ATG_EGR_CIS: Attagene CIS-FACTORIAL HepG2 Assay for human Early Growth Response 1 (EGR1) (AID 2282938); details: HepG2 Attagene CIS-FACTORIAL EGR reporter mRNA; actives raise or lower the signal
Outline: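 After a 24 h treatment of transiently transfected HepG2 cells, total RNA was reverse-transcribed and reporter sequences PCR-amplified, labelled and run on capillary electrophoresis. Reporters sit under cis-regulatory promoters sensing endogenous factors.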

[14] = ATG_M_19_CIS: Attagene CIS-FACTORIAL HepG2 Assay for M19 Transcription Factor (Internal Marker) (AID 2282939); details: HepG2 Attagene CIS-FACTORIAL M19 internal marker reporter; actives raise or lower the signal
Outline: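 Internal marker readout, fitted in both directions against DMSO, from HepG2 cells carrying transfected cis-element reporter constructs; RT-PCR and capillary electrophoresis of reporter mRNA after 24 h exposure.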

[15] = ATG_Ets_CIS: Attagene CIS-FACTORIAL HepG2 Assay for human Erythroblast Transformation Specific (ETS) (AID 2282941); details: HepG2 ETS cis-reporter transcription, actives raise or lower the signal
Outline: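 RT-PCR/capillary electrophoresis fluorescence read-out of reporter mRNA; HepG2 transient multi-reporter transfection; 24 h compound exposure; gain or loss of signal fitted bidirectionally relative to DMSO.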

[16] = target: Hepatocyte nuclear factor 3-beta (Homo sapiens) (UniProt Q9Y261); test: ATG_FoxA2_CIS: Attagene CIS-FACTORIAL HepG2 Assay for human Forkhead box A2 (FOXA2) (AID 2282942); details: HepG2 cis-reporter transcription factor activity, 24 h; actives raise or lower the signal
Chain of Hepatocyte nuclear factor 3-beta (Homo sapiens) (Q9Y261 whole entry, looked up): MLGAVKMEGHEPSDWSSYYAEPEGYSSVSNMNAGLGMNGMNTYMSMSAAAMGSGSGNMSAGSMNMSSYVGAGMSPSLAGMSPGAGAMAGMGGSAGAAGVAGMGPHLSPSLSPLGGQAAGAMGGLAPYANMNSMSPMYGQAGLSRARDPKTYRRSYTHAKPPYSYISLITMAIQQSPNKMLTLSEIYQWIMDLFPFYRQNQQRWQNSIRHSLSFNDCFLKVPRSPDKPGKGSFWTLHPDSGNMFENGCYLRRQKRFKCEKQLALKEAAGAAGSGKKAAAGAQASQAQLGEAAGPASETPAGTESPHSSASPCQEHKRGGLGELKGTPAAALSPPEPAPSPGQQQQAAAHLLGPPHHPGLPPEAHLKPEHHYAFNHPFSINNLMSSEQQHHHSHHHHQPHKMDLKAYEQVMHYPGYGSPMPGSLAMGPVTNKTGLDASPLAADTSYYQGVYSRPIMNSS
Outline: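 24 h dosing of HepG2 bearing cis-reporter constructs; mRNA readout by RT-PCR/CE fluorescence; bidirectional fit, DMSO baseline.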

[17] = ATG_FoxO_CIS: Attagene CIS-FACTORIAL HepG2 Assay for human Forkhead box O (FoxO) (AID 2282943); details: HepG2 Attagene cis-reporter, FoxO element, mRNA; actives raise or lower the signal
Outline: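 Values reflect reporter mRNA induction or loss in HepG2 cells 24 h post-dosing, fitted bidirectionally with DMSO as negative control and baseline. Detection used RT-PCR and fluorescence capillary electrophoresis.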

[18] = ATG_GATA_CIS: Attagene CIS-FACTORIAL HepG2 Assay for human GATA Binding Protein (AID 2282944); details: HepG2 GATA cis-element reporter, Attagene multiplex mRNA; actives raise or lower the signal
Outline: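 Reporter transcripts from a GATA cis-regulated unit, among multiplexed reporters in transfected HepG2 cells, were measured by RT-PCR with capillary electrophoresis after 24 h dosing. Induction or loss scored relative to DMSO.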

[19] = ATG_GLI_CIS: Attagene CIS-FACTORIAL HepG2 Assay for human Zinc Finger Protein GLI1 (AID 2282945); details: HepG2, Attagene cis-factorial reporter mRNA, GLI element; actives raise or lower the signal
Outline: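 HepG2 cells transiently transfected with cis-promoter multiplexed reporter units report endogenous transcription factor activity. After 24 h chemical exposure, reporter mRNA was quantified by RT-PCR, 6-FAM labelling, HpaI digestion and capillary electrophoresis, with bidirectional fitting against DMSO.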

Measured: AC50

CC(C)(C)c1cc(CCC(=O)NN)cc(C(C)(C)C)c1O
inactive: all assays above

O=S(=O)(O)NC1CCCCC1
not listed: [14]
inactive: all other assays above

O=c1oc(=O)c2cc3c(=O)oc(=O)c3cc12
not listed: [16] | [17]
inactive: all other assays above

CO[Si](CCCn1c(=O)n(CCC[Si](OC)(OC)OC)c(=O)n(CCC[Si](OC)(OC)OC)c1=O)(OC)OC
not listed: [15]
inactive: all other assays above

O=C1C(c2[nH]c3ccc(S(=O)(=O)O)cc3c2O)=Nc2ccc(S(=O)(=O)O)cc21
active: [5] 27.6 µM
inactive: all other assays above

CCO[Si](CCCS)(OCC)OCC
inactive: all assays above

CCCCNC(=O)NS(=O)(=O)c1ccc(N)cc1
inactive: all assays above

Cc1ccc2ccccc2n1
active: [5] 18.3 µM
inactive: all other assays above

O=C1CCCCCCCCCCOCCCCO1
active: [4] 74.1 µM | [8] 100 µM
not listed: [17]
inactive: all other assays above

CCC(C)CCCC(C)(C)O (stereo unspecified)
inactive: all assays above

CCCCCCOC(=O)CCCCC
not listed: [16] | [17]
inactive: all other assays above

CCCCCOC(=O)CCC
not listed: [16]
inactive: all other assays above

Cc1cccc(Nc2ccccc2C(=O)O)c1C
not listed: [14]
inactive: all other assays above

CCOC(=O)c1ccccc1OC
inactive: all assays above

CCCCCNCCCCC
inactive: all assays above
